# An excerpt weighted towards active compounds, which were near 0.95% of everything screened.
# Sa ugtP lethal = growth inhibition of ugtP-null S. aureus, primary screen, RN4220 ugtP deletion, OD600 | 16 h | growth inhibition, % (test concentration not listed) | 0.54% of 330,000 active; in the data active = growth inhibition above about 68%;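 also: plate controls were untreated wells for no effect and antibiotic for full effect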
# RN4220 kill = growth inhibition of S. aureus RN4220, primary screen, OD600. 16 h. inhibition, % (test concentration not listed). 0.33% of 330,000 active. AID 1259311, 2017; in the data active = inhibition above about 85%;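 also: plate controls were untreated cells for no effect and reference antibiotic for full effect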
# PrPC surface inh = inhibitors of human cell surface prion protein PrPC, primary screen, cell-based, TR-FRET | 0.43% of 370,000 active | Major prion protein (Homo sapiens), P04156 | AID 720596, 2013 | TR-FRET read-out | inhibition, % at 13.8 µM; in the data active = inhibition above about 24%; also: 0% = median of the test wells and 100% = reference compound wells
# BJeLR lethal = MLPCN primary cell-based screen for lethality selective to Ras in HRASV12 cells; BJeLR (HRASV12) viability, CellTiter-Glo ATP luminescence, 48 h; inhibition, % (no concentration beside the values); 0.17% of 300,000 active; in the data active = inhibition above about 50%
# PrPC confirm = confirmation of inhibitors of cell surface human prion protein, confirmation, cell-based, TR-FRET; shares compounds with PrPC surface inh; cell surface PrPC level; inhibition, % at 13.8 µM; 65% of 1,500 active; in the data active = inhibition above about 25%
# LD9 cytotox = cytotoxicity in LD9 cells, cytotoxicity control for cell surface PrPc inhibitor project, cell-based, luminescence, high throughput. luminescence viability. AID 743201, 2013. inhibition, % at 13.8 µM. 29% of 1,500 active. shares compounds with PrPC surface inh; in the data active = inhibition above about 9.5%
# * = called active by the depositor; / = no result given.
SMILES,Sa ugtP lethal,RN4220 kill,PrPC surface inh,BJeLR lethal,PrPC confirm,LD9 cytotox
C/C(C=NNC(=O)CSc1ccccn1)=C\c1ccc(C(C)C)cc1,1.7,-0.4,/,/,/,/
COc1ccc(C(=O)Nc2nnc(Cc3cccs3)s2)cc1OC,0.7,-2.0,65.4*,0.7,36.2*,-0.9
CCOC(=O)C1C2COc3ccc(Cl)cc3C2N2C(=O)CN(CC3CCCO3)C(=O)[C@@]12C (some centres not stated),-0.1,2.9,/,/,/,/
Cc1[nH]n(-c2ccccc2)c(=O)c1/C=N/NC(=O)C(C)C,/,/,28.8*,2.6,42.6*,5.0
COC(=O)C1=C(C(=O)OC)[C@@]2([C@@H](Cc3ccc(C)cc3)Nc3ccccc3)C=C[C@@H]1O2,/,/,66.9*,/,14.3,98.4*
NC(CC(=O)Nc1cccc(C(F)(F)F)c1)=NO,-2.6,5.9,/,/,/,/
Cc1ccc(OCc2cc(C(=O)NCc3cn4ccccc4n3)no2)cc1C,7.4,-3.3,43.1*,9.1,39.3*,-5.4
O=C(CSc1nccc(-c2cccs2)n1)Nc1cccc(Cl)c1,14.2,14.7,7.9,10.3,/,/
CC(C)N1CCc2c(sc(NC(=O)c3ccc([N+](=O)[O-])o3)c2C(N)=O)C1,/,/,48.6*,4.7,62.5*,54.3*
O=C(NN=Cc1ccc(C(=O)O)cc1)C1=NNC(c2ccccc2)(c2ccccc2)C1,11.6,1.3,/,/,/,/
NC(c1csc(NC(=O)Nc2cccc(Cl)c2)n1)C1CCCCC1 (configuration not stated),/,/,25.6*,/,23.4,-3.0
N#Cc1ccccc1NC(=O)CSc1nnc(-c2ccc(F)cc2)n1-c1ccccc1,2.8,5.2,37.5*,-2.7,28.8*,1.8
CCOC(=O)CSc1nc2ccccc2c(=O)[nH]1,8.2,0.6,4.9,4.9,/,/
O=C(CCC1CCCC1)c1c(O)c2ccccc2oc1=O,99.5*,100.1*,-5.6,10.2,/,/
CN1C(=O)C(C)(C)c2cc(S(=O)(=O)N3CCCC(C(=O)NCc4ccc(F)cc4)C3)ccc21 (configuration not stated),11.8,1.0,29.1*,9.6,40.1*,3.6
Cc1cc(C(=O)O)cc(S(=O)(=O)NNC(=O)c2cccs2)c1C,-10.8,-4.6,42.0*,-0.2,3.0,2.5
CC(=NNc1ccc(Cl)c(C(=O)O)c1)c1cccs1,4.0,2.8,/,/,/,/
Cc1ccsc1C=NNC(=O)c1ccc2c(c1)OCO2,-7.1,10.5,/,/,/,/
CCN(CC)C(=O)C1CCCc2c1[nH]c1ccc(Cl)cc21 (configuration not stated),14.1,4.4,26.4*,27.9,6.6,-6.8
CC(=O)c1cccc(NC(=O)c2c(F)c(F)c(F)c(F)c2F)c1,-7.0,2.3,-3.6,13.6,/,/
OC[C@@H]1CN(Cc2ccc(F)cc2)C[C@H](n2cnc3c(NC4CC4)ncnc32)O1,/,/,-2.7,/,/,/
CCn1cc(C=NNC(=O)c2ccc(Cl)cc2)cn1,9.3,5.9,/,/,/,/
COc1cc(NS(=O)(=O)c2ccc(C)cc2)c2ncccc2c1,-17.1,13.3,50.9*,23.2,51.2*,69.1*
CCOc1ccc(CCNC(=O)c2ccc(CS(=O)Cc3ccccc3Cl)o2)cc1 (configuration not stated),14.2,-3.2,2.7,4.2,/,/
CCOc1ccc(CCNC(=O)c2ccc(CS(=O)Cc3ccc(Cl)cc3)o2)cc1 (configuration not stated),95.1*,-8.0,6.5,4.7,/,/
SMILES,Sa ugtP lethal,RN4220 kill,PrPC surface inh,BJeLR lethal,PrPC confirm,LD9 cytotox
Cn1c2c(c(=O)n(C)c1=O)C1c3c(ccc4ccccc34)OCC1CO2 (configuration not stated),-10.2,5.8,/,/,/,/
O=C(CN1CCCCC1)NN=Cc1cc2ccccc2nc1Cl,-4.9,2.6,/,/,/,/
CCn1cc(C=NNC(=O)c2ccc(F)cc2)cn1,12.3,8.0,/,/,/,/
Cc1cc2cc(CNC(=O)c3ccc(S(=O)(=O)N4CCOCC4)cc3)ccc2n1C,0.8,1.7,42.9*,5.1,44.6*,-6.5
CCOC(=O)C(C)Sc1nc(-c2ccccc2)nc2ccc(F)cc12 (configuration not stated),66.0,-0.5,0.8,-4.4,/,/
O=C(Nc1ccc2c(c1)OCO2)c1ccc(Br)c(S(=O)(=O)N2CCCC2)c1,-1.2,2.5,24.6*,-2.7,21.2,6.9
CC(=NNC(=O)c1ccc(CSc2nc(C)cc(C)n2)cc1)C1CCCCC1,11.1,5.6,/,/,/,/
CC1(C)SC2C(NC(=O)C(N)c3ccc(O)cc3)C(=O)N2C1C(=O)O (configuration not stated),61.4,24.4,/,/,/,/
